# Assay results published in paper PMC7862700, “An all-to-all approach to the identification of sequence-specific readers for epigenetic DNA modifications on cytosine”.
# Tests used:
# Assay in all cases: DAPPL (digital affinity profiling via proximity ligation, sequencing); 10 mM Tris-HCl pH 7.5, 50 mM NaCl, 1 mM DTT, 4% glycerol, room temperature, 30 min; GST-TFs on glutathione beads, 16-mer random dsDNA library, 0.1% formaldehyde crosslink after washing; high values mean tight binding
# [1] = target: T1, FLI1 (Homo sapiens, UniProt Q01543 1-452); conditions: protein: recombinant; tags: N-terminal GST; dsDNA, one strand shown
# T1 sequence: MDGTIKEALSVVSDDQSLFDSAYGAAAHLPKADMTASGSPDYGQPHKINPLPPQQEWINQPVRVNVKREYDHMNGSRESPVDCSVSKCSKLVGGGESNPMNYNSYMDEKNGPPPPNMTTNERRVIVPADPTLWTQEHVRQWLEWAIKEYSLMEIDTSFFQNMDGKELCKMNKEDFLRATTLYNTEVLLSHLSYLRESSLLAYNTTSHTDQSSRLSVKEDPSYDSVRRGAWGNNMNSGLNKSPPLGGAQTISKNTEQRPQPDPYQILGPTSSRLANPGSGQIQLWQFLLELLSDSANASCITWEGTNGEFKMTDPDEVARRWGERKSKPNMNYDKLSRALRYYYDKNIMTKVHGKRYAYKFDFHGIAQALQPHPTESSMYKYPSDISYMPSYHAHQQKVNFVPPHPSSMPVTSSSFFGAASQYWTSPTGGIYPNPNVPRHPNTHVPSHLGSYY
# Method in brief: (§1)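 Each value of binding signal is a hexamer's read frequency for a factor divided by the same hexamer's frequency in the tag-only sample. Barcoded, bead-captured GST fusions of human transcription factors made in yeast were pooled with that sample and incubated with 200 nmole of a random double-stranded 16-mer DNA library in Tris/NaCl/DTT/glycerol buffer at room temperature for 30 min. Washing, 0.1% formaldehyde crosslinking, proximity ligation, PCR and Illumina NextSeq500 sequencing followed.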
# [2] = target: T2, ELK1 (Homo sapiens, UniProt P19419 1-428); conditions: protein: recombinant; tags: N-terminal GST; dsDNA, one strand shown
# T2 sequence: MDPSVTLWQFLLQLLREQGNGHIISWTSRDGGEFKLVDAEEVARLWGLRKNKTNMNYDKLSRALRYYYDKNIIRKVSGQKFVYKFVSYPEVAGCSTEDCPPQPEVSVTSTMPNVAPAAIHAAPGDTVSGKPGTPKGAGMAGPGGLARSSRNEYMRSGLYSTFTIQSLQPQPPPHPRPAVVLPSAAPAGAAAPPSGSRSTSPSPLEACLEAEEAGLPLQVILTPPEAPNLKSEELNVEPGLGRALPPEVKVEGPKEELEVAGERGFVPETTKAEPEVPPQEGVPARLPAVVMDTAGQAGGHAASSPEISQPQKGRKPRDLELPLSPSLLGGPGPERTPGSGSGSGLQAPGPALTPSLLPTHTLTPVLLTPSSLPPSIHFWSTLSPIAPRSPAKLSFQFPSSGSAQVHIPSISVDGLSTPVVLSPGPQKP
# Method in brief: as §1
# [3] = target: T3, GABPA (Homo sapiens, UniProt Q06546 1-454); conditions: protein: recombinant; tags: N-terminal GST; dsDNA, one strand shown
# T3 sequence: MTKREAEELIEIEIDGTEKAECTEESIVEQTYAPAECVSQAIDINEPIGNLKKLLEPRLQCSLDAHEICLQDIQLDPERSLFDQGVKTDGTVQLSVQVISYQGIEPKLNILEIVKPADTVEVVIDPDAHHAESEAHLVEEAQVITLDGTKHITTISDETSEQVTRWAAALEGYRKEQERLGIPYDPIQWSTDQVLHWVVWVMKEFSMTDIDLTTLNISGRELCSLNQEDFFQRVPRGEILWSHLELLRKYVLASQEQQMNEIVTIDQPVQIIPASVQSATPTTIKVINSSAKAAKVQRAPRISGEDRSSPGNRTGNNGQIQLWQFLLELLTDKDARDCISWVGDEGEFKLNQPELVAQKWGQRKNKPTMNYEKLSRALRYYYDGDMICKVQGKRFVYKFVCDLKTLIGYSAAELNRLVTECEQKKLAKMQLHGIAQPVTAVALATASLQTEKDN
# Method in brief: as §1
# [4] = target: T4, ERG (Homo sapiens, UniProt P11308 1-479); conditions: protein: recombinant; tags: N-terminal GST; dsDNA, one strand shown
# T4 sequence: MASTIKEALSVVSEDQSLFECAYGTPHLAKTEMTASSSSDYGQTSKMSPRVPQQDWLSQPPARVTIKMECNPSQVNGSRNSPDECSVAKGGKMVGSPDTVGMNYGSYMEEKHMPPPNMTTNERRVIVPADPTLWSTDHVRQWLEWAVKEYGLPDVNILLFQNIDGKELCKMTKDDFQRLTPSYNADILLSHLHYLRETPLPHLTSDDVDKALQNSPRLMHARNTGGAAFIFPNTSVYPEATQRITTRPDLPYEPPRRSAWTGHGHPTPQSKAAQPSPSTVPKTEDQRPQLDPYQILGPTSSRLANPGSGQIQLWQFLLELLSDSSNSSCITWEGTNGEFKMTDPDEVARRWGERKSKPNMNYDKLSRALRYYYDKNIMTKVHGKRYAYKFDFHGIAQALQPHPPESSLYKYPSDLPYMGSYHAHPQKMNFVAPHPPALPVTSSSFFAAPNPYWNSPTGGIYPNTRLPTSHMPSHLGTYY
# Method in brief: as §1
# [5] = target: ELF1 (Homo sapiens, UniProt P32519 1-619); conditions: protein: recombinant; tags: N-terminal GST; dsDNA, one strand shown
# ELF1, sequence (P32519 whole entry): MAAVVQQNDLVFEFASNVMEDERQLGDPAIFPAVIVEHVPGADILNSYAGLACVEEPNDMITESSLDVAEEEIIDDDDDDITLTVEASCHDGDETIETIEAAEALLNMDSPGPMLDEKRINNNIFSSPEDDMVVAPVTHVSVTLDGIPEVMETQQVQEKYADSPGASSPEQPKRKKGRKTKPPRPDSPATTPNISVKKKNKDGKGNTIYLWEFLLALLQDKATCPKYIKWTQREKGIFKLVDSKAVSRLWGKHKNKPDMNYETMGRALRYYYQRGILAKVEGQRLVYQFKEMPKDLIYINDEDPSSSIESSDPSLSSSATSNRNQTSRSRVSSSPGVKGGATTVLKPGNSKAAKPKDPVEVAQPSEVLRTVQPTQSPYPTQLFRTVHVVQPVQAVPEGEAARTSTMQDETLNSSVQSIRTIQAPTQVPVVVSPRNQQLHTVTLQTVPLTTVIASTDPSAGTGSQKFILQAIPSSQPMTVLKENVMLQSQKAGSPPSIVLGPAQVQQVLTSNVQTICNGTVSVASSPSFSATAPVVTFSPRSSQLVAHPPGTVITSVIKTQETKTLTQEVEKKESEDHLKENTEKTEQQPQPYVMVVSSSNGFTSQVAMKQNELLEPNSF
# Method in brief: as §1
# [6] = target: T5, EHF (Homo sapiens, UniProt Q9NZC4 1-300); conditions: protein: recombinant; tags: N-terminal GST; dsDNA, one strand shown
# T5 sequence: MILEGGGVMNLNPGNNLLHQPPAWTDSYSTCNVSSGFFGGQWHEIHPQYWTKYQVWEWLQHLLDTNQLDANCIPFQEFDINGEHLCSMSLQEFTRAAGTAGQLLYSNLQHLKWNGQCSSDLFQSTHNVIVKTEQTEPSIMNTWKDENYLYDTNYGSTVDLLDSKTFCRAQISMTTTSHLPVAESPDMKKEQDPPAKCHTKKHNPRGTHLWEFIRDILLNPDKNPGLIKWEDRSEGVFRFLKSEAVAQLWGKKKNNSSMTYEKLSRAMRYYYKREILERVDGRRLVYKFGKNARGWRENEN
# Method in brief: as §1
# [7] = target: SPI1 (Homo sapiens, UniProt P17947 1-270); conditions: protein: recombinant; tags: N-terminal GST; dsDNA, one strand shown
# Method in brief: as §1
# [8] = target: SPIB (Homo sapiens, UniProt Q01892 1-262); conditions: protein: recombinant; tags: N-terminal GST; dsDNA, one strand shown
# SPIB, sequence (Q01892 whole entry): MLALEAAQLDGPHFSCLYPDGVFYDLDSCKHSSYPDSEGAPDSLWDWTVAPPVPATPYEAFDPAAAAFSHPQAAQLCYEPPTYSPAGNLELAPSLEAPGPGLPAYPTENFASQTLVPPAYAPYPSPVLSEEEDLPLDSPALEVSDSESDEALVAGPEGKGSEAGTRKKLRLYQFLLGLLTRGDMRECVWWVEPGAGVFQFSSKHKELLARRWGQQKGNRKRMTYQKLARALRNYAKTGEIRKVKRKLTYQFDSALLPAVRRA
# Method in brief: as §1
# [9] = target: T6, ELK3 (Homo sapiens, UniProt P41970 1-407); conditions: protein: recombinant; tags: N-terminal GST; dsDNA, one strand shown
# T6 sequence: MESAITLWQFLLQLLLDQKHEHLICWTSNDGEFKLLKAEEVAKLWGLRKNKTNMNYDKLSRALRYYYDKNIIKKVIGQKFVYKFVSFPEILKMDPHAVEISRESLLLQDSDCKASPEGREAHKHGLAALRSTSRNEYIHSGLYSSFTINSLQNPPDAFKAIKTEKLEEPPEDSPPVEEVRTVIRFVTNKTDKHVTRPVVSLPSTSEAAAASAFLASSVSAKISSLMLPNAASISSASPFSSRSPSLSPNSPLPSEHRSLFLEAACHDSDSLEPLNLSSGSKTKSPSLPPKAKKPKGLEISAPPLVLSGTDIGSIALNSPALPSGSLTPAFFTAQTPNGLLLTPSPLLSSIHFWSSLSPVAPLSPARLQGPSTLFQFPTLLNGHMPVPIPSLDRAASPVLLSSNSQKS
# Method in brief: as §1
# [10] = target: T7, FEV (Homo sapiens, UniProt Q99581 1-238); conditions: protein: recombinant; tags: N-terminal GST; dsDNA, one strand shown
# T7 sequence: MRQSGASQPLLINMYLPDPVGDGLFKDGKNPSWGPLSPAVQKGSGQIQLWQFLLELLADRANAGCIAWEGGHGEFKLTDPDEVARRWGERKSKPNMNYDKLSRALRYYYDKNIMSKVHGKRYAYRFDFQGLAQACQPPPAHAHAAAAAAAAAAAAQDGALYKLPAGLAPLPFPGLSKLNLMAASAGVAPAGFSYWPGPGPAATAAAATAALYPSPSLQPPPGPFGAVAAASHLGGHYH
# Method in brief: as §1
# [11] = target: ETV5 (Homo sapiens, UniProt P41161 1-510); conditions: protein: recombinant; tags: N-terminal GST; dsDNA, one strand shown
# ETV5, sequence (P41161 whole entry): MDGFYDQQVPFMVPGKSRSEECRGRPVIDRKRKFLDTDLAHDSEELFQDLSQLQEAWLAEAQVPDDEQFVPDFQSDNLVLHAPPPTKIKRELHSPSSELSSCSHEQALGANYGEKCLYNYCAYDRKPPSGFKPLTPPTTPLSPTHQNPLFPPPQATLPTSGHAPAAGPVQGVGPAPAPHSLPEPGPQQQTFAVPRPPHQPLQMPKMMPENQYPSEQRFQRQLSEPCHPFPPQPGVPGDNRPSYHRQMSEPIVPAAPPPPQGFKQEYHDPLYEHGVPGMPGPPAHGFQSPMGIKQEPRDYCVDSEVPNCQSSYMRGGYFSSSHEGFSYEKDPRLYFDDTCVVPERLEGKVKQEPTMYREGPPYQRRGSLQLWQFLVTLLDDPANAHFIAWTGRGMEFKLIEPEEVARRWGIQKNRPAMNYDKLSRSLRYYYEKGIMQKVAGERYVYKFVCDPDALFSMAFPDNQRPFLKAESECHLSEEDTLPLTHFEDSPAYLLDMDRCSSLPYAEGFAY
# Method in brief: as §1
# [12] = target: HSF1 (Homo sapiens, UniProt Q00613 1-529); conditions: protein: recombinant; tags: N-terminal GST; chain copies: 3; dsDNA, one strand shown
# HSF1, sequence (Q00613 whole entry): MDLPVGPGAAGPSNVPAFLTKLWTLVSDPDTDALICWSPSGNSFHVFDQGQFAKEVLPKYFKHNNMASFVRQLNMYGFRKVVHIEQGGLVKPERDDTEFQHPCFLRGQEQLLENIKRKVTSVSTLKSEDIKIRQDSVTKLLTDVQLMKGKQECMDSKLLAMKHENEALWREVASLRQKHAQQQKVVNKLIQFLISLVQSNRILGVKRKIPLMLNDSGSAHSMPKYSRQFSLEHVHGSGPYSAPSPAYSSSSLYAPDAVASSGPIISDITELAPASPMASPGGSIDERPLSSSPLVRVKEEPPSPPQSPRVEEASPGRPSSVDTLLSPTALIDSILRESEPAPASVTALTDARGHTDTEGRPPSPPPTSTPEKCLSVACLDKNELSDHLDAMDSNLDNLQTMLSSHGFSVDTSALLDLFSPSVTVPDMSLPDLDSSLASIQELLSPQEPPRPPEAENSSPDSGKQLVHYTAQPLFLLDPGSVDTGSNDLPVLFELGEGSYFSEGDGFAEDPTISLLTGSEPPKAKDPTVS
# Method in brief: as §1
# [13] = target: T8, SPIC (Homo sapiens, UniProt Q8N5J4 1-248); conditions: protein: recombinant; tags: N-terminal GST; dsDNA, one strand shown
# T8 sequence: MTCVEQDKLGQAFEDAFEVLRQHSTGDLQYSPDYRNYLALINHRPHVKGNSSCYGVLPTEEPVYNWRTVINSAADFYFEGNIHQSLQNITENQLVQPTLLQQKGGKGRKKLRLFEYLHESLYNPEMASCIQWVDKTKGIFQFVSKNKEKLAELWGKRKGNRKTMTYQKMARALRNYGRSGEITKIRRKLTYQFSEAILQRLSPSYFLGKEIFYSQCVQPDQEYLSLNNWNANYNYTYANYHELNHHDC
# Method in brief: as §1
# [14] = target: ELF4 (Homo sapiens, UniProt Q99607 1-663); conditions: protein: recombinant; tags: N-terminal GST; dsDNA, one strand shown
# ELF4, sequence (Q99607 whole entry): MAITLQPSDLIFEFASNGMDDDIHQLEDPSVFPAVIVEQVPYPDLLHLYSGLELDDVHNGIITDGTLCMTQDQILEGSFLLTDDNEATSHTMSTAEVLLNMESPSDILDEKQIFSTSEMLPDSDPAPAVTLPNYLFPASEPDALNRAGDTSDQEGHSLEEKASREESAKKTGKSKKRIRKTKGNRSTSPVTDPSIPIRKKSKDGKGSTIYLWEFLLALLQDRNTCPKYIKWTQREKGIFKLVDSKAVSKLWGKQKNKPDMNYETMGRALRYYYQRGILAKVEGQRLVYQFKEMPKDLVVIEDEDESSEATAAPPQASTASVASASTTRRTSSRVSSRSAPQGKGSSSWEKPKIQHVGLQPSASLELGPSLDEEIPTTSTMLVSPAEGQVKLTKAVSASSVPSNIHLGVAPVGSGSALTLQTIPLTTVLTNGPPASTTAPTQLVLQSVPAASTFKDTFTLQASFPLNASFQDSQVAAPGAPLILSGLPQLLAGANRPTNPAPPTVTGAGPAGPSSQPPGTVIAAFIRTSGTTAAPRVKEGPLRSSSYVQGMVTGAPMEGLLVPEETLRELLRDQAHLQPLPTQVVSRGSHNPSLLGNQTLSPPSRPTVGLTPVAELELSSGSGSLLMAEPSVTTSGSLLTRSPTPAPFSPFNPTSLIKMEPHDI
# Method in brief: as §1
# [15] = target: T9, ELK4 (Homo sapiens, UniProt P28324-2 1-405); conditions: protein: recombinant; tags: N-terminal GST; dsDNA, one strand shown
# T9 sequence: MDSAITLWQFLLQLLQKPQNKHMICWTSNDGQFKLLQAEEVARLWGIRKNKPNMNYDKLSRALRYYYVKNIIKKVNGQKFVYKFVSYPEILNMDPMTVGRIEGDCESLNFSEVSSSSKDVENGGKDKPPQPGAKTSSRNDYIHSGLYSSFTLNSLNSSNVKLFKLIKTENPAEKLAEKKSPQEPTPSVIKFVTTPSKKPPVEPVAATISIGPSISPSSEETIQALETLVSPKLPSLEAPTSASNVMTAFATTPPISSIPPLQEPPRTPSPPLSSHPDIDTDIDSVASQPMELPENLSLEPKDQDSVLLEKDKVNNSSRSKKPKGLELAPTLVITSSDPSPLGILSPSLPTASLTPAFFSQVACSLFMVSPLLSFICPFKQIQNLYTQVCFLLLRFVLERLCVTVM
# Method in brief: as §1
# [16] = target: T10, ETV2 (Homo sapiens, UniProt O00321 1-342); conditions: protein: recombinant; tags: N-terminal GST; dsDNA, one strand shown
# T10 sequence: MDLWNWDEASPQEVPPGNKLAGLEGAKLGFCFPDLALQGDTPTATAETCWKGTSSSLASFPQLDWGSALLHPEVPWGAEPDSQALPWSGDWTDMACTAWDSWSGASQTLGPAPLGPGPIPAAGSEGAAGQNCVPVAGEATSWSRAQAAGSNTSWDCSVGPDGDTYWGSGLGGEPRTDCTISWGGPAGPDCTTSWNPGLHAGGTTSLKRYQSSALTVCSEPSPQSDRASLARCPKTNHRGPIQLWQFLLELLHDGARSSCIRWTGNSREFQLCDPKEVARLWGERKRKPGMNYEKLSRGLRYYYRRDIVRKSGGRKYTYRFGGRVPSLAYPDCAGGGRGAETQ
# Method in brief: as §1
# [17] = target: T11, ELF3 (Homo sapiens, UniProt P78545 1-371); conditions: protein: recombinant; tags: N-terminal GST; dsDNA, one strand shown
# T11 sequence: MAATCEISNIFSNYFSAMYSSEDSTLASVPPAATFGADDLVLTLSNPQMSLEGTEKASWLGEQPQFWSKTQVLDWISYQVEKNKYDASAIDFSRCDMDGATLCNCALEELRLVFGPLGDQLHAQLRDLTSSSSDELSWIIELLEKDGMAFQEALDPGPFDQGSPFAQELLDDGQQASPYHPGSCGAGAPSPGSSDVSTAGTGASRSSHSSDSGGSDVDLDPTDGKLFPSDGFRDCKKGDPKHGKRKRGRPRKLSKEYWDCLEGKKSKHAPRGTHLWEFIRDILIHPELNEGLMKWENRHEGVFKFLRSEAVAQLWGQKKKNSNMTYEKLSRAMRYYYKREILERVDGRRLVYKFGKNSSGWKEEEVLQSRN
# Method in brief: as §1
# [18] = target: CRX (Homo sapiens, UniProt O43186 1-299); conditions: protein: recombinant; tags: N-terminal GST; dsDNA, one strand shown
# CRX, sequence (O43186 whole entry): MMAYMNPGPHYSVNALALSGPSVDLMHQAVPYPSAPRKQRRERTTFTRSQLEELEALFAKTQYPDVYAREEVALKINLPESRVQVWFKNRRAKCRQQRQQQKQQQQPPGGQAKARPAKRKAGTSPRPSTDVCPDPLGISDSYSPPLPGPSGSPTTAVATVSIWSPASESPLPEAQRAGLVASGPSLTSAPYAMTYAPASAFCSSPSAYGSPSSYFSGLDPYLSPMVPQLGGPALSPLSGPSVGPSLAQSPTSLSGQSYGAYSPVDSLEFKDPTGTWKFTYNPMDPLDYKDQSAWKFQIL
# Method in brief: as §1
# [19] = target: ETV1 (Homo sapiens, UniProt P50549 1-477); conditions: protein: recombinant; tags: N-terminal GST; dsDNA, one strand shown
# ETV1, sequence (P50549 whole entry): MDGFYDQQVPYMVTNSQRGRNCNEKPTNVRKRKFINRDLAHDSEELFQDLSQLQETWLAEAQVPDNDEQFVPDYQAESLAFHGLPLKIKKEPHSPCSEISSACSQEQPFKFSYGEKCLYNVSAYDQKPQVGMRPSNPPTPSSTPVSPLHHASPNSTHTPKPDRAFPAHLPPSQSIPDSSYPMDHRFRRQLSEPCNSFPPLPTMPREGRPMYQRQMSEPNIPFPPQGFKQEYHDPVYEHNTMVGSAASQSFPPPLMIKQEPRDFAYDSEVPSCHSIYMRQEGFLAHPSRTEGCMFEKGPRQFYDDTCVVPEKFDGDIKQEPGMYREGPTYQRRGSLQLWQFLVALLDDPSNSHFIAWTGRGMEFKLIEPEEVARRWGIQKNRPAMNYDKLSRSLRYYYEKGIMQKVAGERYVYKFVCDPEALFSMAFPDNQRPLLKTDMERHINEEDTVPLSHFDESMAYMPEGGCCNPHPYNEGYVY
# Method in brief: as §1
sequence,measurement,setting,value
TAACCC,binding signal,[1],"1.31 fold enrichment (6-mer frequency, TF over GST control)"
same,binding signal,[2],"1.4 fold enrichment (6-mer frequency, TF over GST control)"
same,binding signal,[3],"1.25 fold enrichment (6-mer frequency, TF over GST control)"
same,binding signal,[4],"1.23 fold enrichment (6-mer frequency, TF over GST control)"
same,binding signal,[5],"1.28 fold enrichment (6-mer frequency, TF over GST control)"
same,binding signal,[6],"1.25 fold enrichment (6-mer frequency, TF over GST control)"
same,binding signal,[7],"1.18 fold enrichment (6-mer frequency, TF over GST control)"
same,binding signal,[8],"1.21 fold enrichment (6-mer frequency, TF over GST control)"
same,binding signal,[9],"1.38 fold enrichment (6-mer frequency, TF over GST control)"
same,binding signal,[10],"1.26 fold enrichment (6-mer frequency, TF over GST control)"
same,binding signal,[11],"1.31 fold enrichment (6-mer frequency, TF over GST control)"
same,binding signal,[12],"1.3 fold enrichment (6-mer frequency, TF over GST control)"
same,binding signal,[13],"1.35 fold enrichment (6-mer frequency, TF over GST control)"
same,binding signal,[14],"1.32 fold enrichment (6-mer frequency, TF over GST control)"
same,binding signal,[15],"1.2 fold enrichment (6-mer frequency, TF over GST control)"
same,binding signal,[16],"1.17 fold enrichment (6-mer frequency, TF over GST control)"
same,binding signal,[17],"1.29 fold enrichment (6-mer frequency, TF over GST control)"
same,binding signal,[18],"1.77 fold enrichment (6-mer frequency, TF over GST control)"
same,binding signal,[19],"1.29 fold enrichment (6-mer frequency, TF over GST control)"
